HT1080 IDH1KD tx: HT-1080 IDH1 knockdown cell toxicity (counter line) | HT-1080 IDH1 knockdown viability, ATP luminescence, 48 h | Potency, µM (doses to about 46.1 µM), actives largely listed as cytotoxic | 2% of 360,000 active
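Assay cells: HT-1080 with IDH1 knockdown, 750 per well, RPMI/5% FBS. Exposure: 48 h at 37 °C following 2 h pre-incubation. Read: CellTiter-Glo luminescence; fitted concentration-response, curve class assigned.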
ELG1 repair inh: inhibitors of ELG1-dependent DNA repair in HEK293T cells | HEK293T ELG1-luciferase reporter, luminescence, 16 h; DNA damage induced by 5-fluorouridine | Potency, µM (top dose mostly 46.1 µM), actives largely listed as inhibitors | 2.3% of 330,000 active; further: nearly all actives have a fitted effect of over 55% in size
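Quantitative HTS, concentration-response format. 2,000 cells/well co-treated with 5-fluorouridine and compound, 16 hr in 5% CO2 at 37 °C; ONE-Glo luminescence read after 30 min.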
TDP1 cell noCPT: qHTS for Inhibitors of human tyrosyl-DNA phosphodiesterase 1 (TDP1): qHTS in cells in absence of CPT. DT40 Tdp1-/- hTDP1 cells, no CPT, ATP luminescence, 48 h. Potency, µM (top dose mostly 46.2 µM), hits mostly inhibitors. 15% of 420,000 active; further: nearly all actives have a fitted effect of over 55% in size
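DT40 Tdp1-/-;hTDP1 cells, no CPT (DMSO vehicle only), 400 cells/well; compounds pin-transferred; ≥48 hr, 37 °C; CellTiter-Glo 30 min RT dark, luminescence read.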
HT1080NT lethal: kills 2HG-producing HT-1080-NT fibrosarcoma cells; 1.6% of 360,000 active; HT-1080-NT fibrosarcoma viability, CellTiter-Glo ATP luminescence, 48 h; Potency, µM (series often up to 46.1 µM), most hits filed as cytotoxic; AID 686970;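 further: NT is the 2HG producing partner of a matched IDH1 knockdown line; nearly all actives have a fitted effect of over 55% in size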
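Read-out is CellTiter-Glo luminescence after 10 minutes at room temperature, following 48 hours' compound treatment of HT-1080-NT cells (750 cells/well, RPMI, 5% FBS, 37 degrees C).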
TDP1 cell CPT: DT40-hTDP1 cell growth loss with CPT; chicken DT40 Tdp1-/-;hTDP1 cells + 20 nM CPT, ATP luminescence, 48 h; Potency, µM (doses to about 46.2 µM), usual class: inhibitors; 12% of 420,000 active; further: nearly all actives have a fitted effect of over 55% in size
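Chicken DT40 Tdp1-/- cells complemented with human TDP1, 400 cells/well, exposed to compounds plus 20 nM camptothecin for at least 48 h at 37 C; viability read as ATP content by CellTiter-Glo luminescence.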
IL-1B inflam inh: blocks inflammasome-driven IL-1 beta release. THP-1 LPS/ATP IL-1B secretion, AlphaLISA, 16 h; stronger effect = lower value. activity change, % at 57.5 µM. 4.7% of 360,000 active; in the data active means activity change below about -50%; inconclusive means mostly about -30% to -49%
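THP-1 cells pretreated 1 hr with compounds (up to 57.5 uM final), then stimulated with LPS (250 ng/mL final) plus ATP (1.25 mM final); secreted IL-1B measured by AlphaLISA after 16 hr, decreased signal indicating inhibition.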
Each line names hits and unclear results; the compound was inactive in the other large screens. Hits are enriched below; roughly 19% of the tested compounds scored in any of these assays. Unless noted, the call rests on the fitted dose curve; in most records, active means well fitted curve in the direction sought with a large enough effect; inconclusive means small, poorly fitted or top-dose-only effect, or another doubt; inactive means no such curve, though single readings can be large; an effect the other way counts as inactive or inconclusive.

CN(C)CCN(C)Cc1c2ccccc2c(CN(C)CCN(C)C)c2ccccc12	HT1080 IDH1KD tx 20.6µM, TDP1 cell noCPT 18.4µM, HT1080NT lethal inconclusive, TDP1 cell CPT 18.4µM, IL-1B inflam inh -83.8
Cc1ccc(S(=O)(=O)N2CCN(c3ncnc4scc(-c5ccccc5)c34)CC2)cc1	ELG1 repair inh inconclusive, TDP1 cell noCPT 23µM, TDP1 cell CPT inconclusive
CCOc1cc(/C=C/c2cccc[n+]2C)ccc1O	none
COc1ccc(S(=O)(=O)N2CCN(C(=O)COc3ccc(C)c(C)c3)CC2)cc1OC	TDP1 cell CPT inconclusive
O=C(NCCN1CCOCC1)c1cnn(-c2ncc3c(n2)-c2ccccc2CC3)c1C1CC1	TDP1 cell noCPT 23µM (no result: HT1080 IDH1KD tx, ELG1 repair inh, HT1080NT lethal, IL-1B inflam inh)
COc1ccc(CNC(=O)CCNS(=O)(=O)c2cc(Br)cnc2N)cc1	ELG1 repair inh inconclusive, TDP1 cell noCPT 13µM, TDP1 cell CPT 21µM
COC(=O)c1ccc(NC(=O)C2CC3CCC2C3)cc1 (stereo not given)	none (no result: ELG1 repair inh)
CCOC(=O)Cc1csc(/N=C/c2c(O)n(-c3ccc(C)c(C)c3)c(=O)c3ccccc23)n1	TDP1 cell noCPT inconclusive, TDP1 cell CPT 21µM
Cn1cnc2c(NCc3ccccc3)nc(Cl)nc21	none (no result: HT1080 IDH1KD tx, ELG1 repair inh, HT1080NT lethal, IL-1B inflam inh)
Cc1ccc(C(=O)N(CCN2CCCCC2)CC2CCCN(C3CCCC3)C2)s1 (stereo not given)	ELG1 repair inh inconclusive, TDP1 cell noCPT 20.6µM, HT1080NT lethal inconclusive, TDP1 cell CPT inconclusive
O=[N+]([O-])c1ccccc1S(=O)(=O)Nc1ccc2c(c1)OCCO2	TDP1 cell noCPT inconclusive, TDP1 cell CPT inconclusive
COc1ccc(NC(=O)C(c2ccc(C)cc2)N(C)C(=O)Cc2cccs2)cc1 (stereo not given)	TDP1 cell noCPT inconclusive, TDP1 cell CPT inconclusive
CSCCC(c1nc2ccccc2[nH]1)n1c(/C=C/c2ccc(F)c(F)c2)nc2ccccc21 (stereo not given)	TDP1 cell noCPT inconclusive, TDP1 cell CPT inconclusive (no result: ELG1 repair inh)
C#CCOC(=O)Nc1ccc(OCC(F)(F)F)nc1	TDP1 cell noCPT 7.3µM, TDP1 cell CPT 9.2µM
Cc1ccc(-c2nc(CS(=O)(=O)CC(=O)NCCCN3CCOCC3)c(C)o2)cc1	none
CCOC(=O)CN(Cc1ccccc1)C(C(=O)NC1CCCCC1)c1ccccc1 (stereo not given)	TDP1 cell noCPT 15µM, TDP1 cell CPT 21µM (no result: HT1080 IDH1KD tx, ELG1 repair inh, HT1080NT lethal, IL-1B inflam inh)
CCOc1ccccc1NC(=S)NC1CC2CCC1C2 (stereo not given)	ELG1 repair inh inconclusive, TDP1 cell noCPT 21µM, TDP1 cell CPT inconclusive
CN(CC(=O)Nc1ccc(Cl)c(C(F)(F)F)c1)S(=O)(=O)c1cnc[nH]1	TDP1 cell noCPT 15µM, TDP1 cell CPT 15µM (no result: ELG1 repair inh)
COc1cc2nc(SCc3cccc(Cl)c3)n3nc(CCn4nc(C)cc4C)nc3c2cc1OC	none (no result: HT1080 IDH1KD tx, ELG1 repair inh, HT1080NT lethal, IL-1B inflam inh)
COc1ccc(NC(=O)[C@H](C)NC(=O)C2CCN(S(=O)(=O)c3ccc(OC)cc3)CC2)cc1	IL-1B inflam inh inconclusive
COc1ccc2[nH]cc(CCNc3nc(-c4ccccc4CN(C)C)nc4ccccc34)c2c1	TDP1 cell noCPT 21µM, TDP1 cell CPT 21µM (no result: HT1080 IDH1KD tx, ELG1 repair inh, HT1080NT lethal, IL-1B inflam inh)
COc1ccccc1CN1CCCC2(CCN(C(=O)c3ccncc3)CC2)C1	none (no result: HT1080 IDH1KD tx, ELG1 repair inh, HT1080NT lethal, IL-1B inflam inh)
Cc1ccc(C(=O)Nc2ccccn2)cc1S(=O)(=O)N1CCOCC1	none
CCN(C(=O)COC(=O)CNS(=O)(=O)c1ccccc1)c1ccccc1	none
COc1cccc(NC(=O)CN(C)C(=O)COc2ccccc2Cc2ccccc2)c1	ELG1 repair inh inconclusive, TDP1 cell noCPT 29µM, TDP1 cell CPT inconclusive
